Values without a mark were called inactive. Records with an inconclusive call do not appear. Where a call stands in place of a potency, no number is given. Active and inactive are the calls of the source. Calls follow the shape of the dose curve; as a rule, active = well fitted curve in the direction sought with a large enough effect in the repeat runs; inconclusive = weak or mixed curves; inactive = no such curve, though single readings can be large; an effect the other way counts as inactive or inconclusive.
What was measured:
[1] = Caspase-3/7 induction in HepG2 cells by small molecules, qHTS assay (AID 1346978); also: nearly all actives have a fitted effect of over 15% in size
How it was run: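 Wild-type HepG2 cells, 2,000/well, settled 5 hr at 37 C and 5% CO2, then compound-treated for 17 hr; caspase-3/7 activity read by luminescent Caspase-Glo 3/7 after 30 min at room temperature.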

[2] = Caspase-3/7 induction in CHO-K1 cells by small molecules, qHTS cell viability counter screen (AID 1346979); also: nearly all actives have a fitted effect of over 35% in size; also: potency is read from the fitted curve at half-maximal effect
How it was run: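 Cytotoxicity counter screen: CellTiter-Fluor added to compound-treated wild-type CHO-K1 cells at 16 h (37C, 5% CO2), fluorescence measured 1 h later; same wells as caspase-3/7 measurement.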

[3] = Caspase-3/7 induction in CHO-K1 cells by small molecules, qHTS assay (AID 1346980); also: nearly all actives have a fitted effect of over 15% in size
How it was run: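 Wild-type CHO-K1 cells exposed to compounds for 17hr at 37 C, 5% CO2. Caspase-3/7 activity then measured by Caspase-Glo 3/7 luminescence after 30min at room temperature.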

[4] = Caspase-3/7 induction in HepG2 cells by small molecules, qHTS cell viability counter screen (AID 1346981); also: nearly all actives have a fitted effect of over 30% in size; also: potency is read from the fitted curve at half-maximal effect
How it was run: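 Wild-type HepG2 cells (2,000/well) were allowed to settle for 5 hr at 37 C, 5% CO2, then dosed with compounds in DMSO by pin transfer. After 16 hr at 37 C, CellTiter-Fluor was added and fluorescence read 1 hr later.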

[5] = biological target: Nuclear receptor subfamily 1 group I member 2 (Homo sapiens) (UniProt O75469); experiment: Human pregnane X receptor (PXR) small molecule agonists, qHTS assay (AID 1346982); also: nearly all actives have a fitted effect of over 35% in size
Sequence of Nuclear receptor subfamily 1 group I member 2 (Homo sapiens) (O75469 whole entry, looked up): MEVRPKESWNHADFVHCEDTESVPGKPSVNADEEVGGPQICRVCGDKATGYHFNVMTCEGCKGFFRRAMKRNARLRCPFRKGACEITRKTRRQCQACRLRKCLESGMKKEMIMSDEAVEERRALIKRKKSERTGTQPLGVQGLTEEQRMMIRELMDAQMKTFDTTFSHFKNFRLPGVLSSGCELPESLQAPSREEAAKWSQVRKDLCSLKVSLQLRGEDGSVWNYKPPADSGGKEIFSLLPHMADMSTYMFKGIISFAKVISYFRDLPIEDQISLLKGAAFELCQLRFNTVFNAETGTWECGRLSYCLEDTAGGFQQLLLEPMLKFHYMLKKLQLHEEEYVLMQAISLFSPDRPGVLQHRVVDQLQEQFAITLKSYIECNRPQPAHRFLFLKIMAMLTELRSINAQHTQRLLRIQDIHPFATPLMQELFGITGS
How it was run: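 PXR-Luc HepG2 cells (CYP3A4 promoter-driven luciferase) were seeded in medium with 5% charcoal-stripped FBS, left 5 hr at 37 C, then exposed to compounds in DMSO for 24 hr. Luminescence was read after ONE-Glo addition.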

[6] = biological target: Cytochrome P450 2D6 (Homo sapiens) (UniProt P10635); experiment: Cytochrome P450 Family 2 Subfamily D Member 6 (CYP2D6) small molecule antagonists: luciferase reporter qHTS assay (AID 1671196); also: nearly all actives have a fitted effect of over 50% in size; also: potency is read from the fitted curve at half-maximal effect
Sequence of Cytochrome P450 2D6 (Homo sapiens) (P10635 whole entry, looked up): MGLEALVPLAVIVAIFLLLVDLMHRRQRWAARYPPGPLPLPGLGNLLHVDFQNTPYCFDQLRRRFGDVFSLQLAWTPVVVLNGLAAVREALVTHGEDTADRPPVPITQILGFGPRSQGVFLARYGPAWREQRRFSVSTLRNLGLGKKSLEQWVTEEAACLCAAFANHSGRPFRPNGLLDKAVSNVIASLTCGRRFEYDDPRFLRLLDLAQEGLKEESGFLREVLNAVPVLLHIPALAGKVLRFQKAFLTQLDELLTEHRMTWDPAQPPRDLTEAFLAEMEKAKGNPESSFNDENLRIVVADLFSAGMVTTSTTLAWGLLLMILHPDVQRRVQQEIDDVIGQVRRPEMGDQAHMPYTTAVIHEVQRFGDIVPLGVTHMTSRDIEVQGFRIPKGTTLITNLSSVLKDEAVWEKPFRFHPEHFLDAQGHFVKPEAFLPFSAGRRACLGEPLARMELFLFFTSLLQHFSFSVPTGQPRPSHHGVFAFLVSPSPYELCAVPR
How it was run: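 CYP2D6 enzyme–substrate mix was held with compound for 10 min at room temperature, then NADPH regeneration solution was added and the reaction ran 1 h at room temperature. Luciferin product was detected by luminescence after 20 min with detection reagent.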

[7] = biological target: Cytochrome P450 2C19 (Homo sapiens) (UniProt P33261); experiment: Cytochrome P450 Family 2 Subfamily C Member 19 (CYP2C19) small molecule antagonists: luciferase reporter qHTS assay (AID 1671197); also: nearly all actives have a fitted effect of over 65% in size; also: potency is read from the fitted curve at half-maximal effect
Sequence of Cytochrome P450 2C19 (Homo sapiens) (P33261 whole entry, looked up): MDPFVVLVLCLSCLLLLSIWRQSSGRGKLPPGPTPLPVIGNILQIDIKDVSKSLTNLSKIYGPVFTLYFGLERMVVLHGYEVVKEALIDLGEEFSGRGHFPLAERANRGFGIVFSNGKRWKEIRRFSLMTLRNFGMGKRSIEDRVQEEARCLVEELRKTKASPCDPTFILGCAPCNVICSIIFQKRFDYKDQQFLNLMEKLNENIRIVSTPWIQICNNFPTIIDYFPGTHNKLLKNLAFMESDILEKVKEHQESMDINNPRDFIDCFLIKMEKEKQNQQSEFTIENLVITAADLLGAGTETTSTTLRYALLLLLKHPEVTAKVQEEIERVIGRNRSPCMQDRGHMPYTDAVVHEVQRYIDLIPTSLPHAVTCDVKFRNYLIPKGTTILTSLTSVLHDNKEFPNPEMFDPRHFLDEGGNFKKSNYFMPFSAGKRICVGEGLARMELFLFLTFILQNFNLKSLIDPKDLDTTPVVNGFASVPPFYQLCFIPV
How it was run: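 P450-Glo CYP2C19 screening system; proluciferin substrate; DMSO compound stocks; 10 min RT preincubation; NADPH regeneration, 1 h at 37C; luciferin detection reagent, 20 min RT; luminescence as RLU.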

[8] = biological target: Cytochrome P450 2C9 (Homo sapiens) (UniProt P11712); experiment: Cytochrome P450 Family 2 Subfamily C Member 9 (CYP2C9) small molecule antagonists: luciferase reporter qHTS assay (AID 1671198); also: nearly all actives have a fitted effect of over 50% in size; also: potency is read from the fitted curve at half-maximal effect
Sequence of Cytochrome P450 2C9 (Homo sapiens) (P11712 whole entry, looked up): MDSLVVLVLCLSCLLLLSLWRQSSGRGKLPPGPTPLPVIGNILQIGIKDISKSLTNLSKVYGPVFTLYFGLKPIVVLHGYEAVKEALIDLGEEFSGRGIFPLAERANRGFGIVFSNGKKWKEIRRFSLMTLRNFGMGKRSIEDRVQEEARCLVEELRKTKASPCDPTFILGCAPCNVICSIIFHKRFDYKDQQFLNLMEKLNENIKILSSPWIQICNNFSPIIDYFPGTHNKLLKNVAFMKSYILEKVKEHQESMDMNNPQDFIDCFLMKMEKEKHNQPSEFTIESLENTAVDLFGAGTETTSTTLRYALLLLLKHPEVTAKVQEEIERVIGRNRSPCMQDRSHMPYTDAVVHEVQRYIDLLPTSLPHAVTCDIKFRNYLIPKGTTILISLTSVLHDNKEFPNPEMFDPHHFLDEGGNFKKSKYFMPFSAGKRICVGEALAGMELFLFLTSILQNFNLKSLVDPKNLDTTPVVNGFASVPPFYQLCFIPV
How it was run: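 P450-Glo proluciferin substrate with CYP2C9 enzyme; 10 min RT preincubation, then NADPH regeneration 1 h at 37C; luciferin detection reagent 20 min RT, luminescence in relative luminescence units.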

[9] = biological target: Cytochrome P450 1A2 (Homo sapiens) (UniProt P05177); experiment: Cytochrome P450 Family 1 Subfamily A Member 2 (CYP1A2) small molecule antagonists: luciferase reporter qHTS assay (AID 1671199); also: nearly all actives have a fitted effect of over 50% in size; also: potency is read from the fitted curve at half-maximal effect
Sequence of Cytochrome P450 1A2 (Homo sapiens) (P05177 whole entry, looked up): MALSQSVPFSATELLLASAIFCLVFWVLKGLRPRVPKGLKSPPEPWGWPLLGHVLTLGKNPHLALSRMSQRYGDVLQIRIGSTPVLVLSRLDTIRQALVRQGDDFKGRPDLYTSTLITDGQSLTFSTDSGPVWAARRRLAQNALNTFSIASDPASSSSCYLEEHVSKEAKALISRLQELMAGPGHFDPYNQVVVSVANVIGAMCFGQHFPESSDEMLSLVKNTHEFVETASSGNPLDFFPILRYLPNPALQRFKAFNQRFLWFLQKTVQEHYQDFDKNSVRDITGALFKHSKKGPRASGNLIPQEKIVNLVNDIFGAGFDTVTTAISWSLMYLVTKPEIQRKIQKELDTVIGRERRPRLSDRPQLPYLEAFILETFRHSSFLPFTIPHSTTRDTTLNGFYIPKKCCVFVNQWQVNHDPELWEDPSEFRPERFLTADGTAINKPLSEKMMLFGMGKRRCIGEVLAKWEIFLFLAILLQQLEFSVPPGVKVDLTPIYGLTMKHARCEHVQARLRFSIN
How it was run: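 Human CYP1A2 activity measured with a P450-Glo proluciferin substrate; compounds in DMSO preincubated 10 min at room temperature with enzyme-substrate mix, then NADPH regeneration system added for 1 h. Luciferin detection reagent, 20 min, luminescence read.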

[10] = biological target: Voltage-gated inwardly rectifying potassium channel KCNH2 (Homo sapiens) (UniProt Q12809); experiment: Human Ether-a-go-go-Related Gene (hERG) channel small molecule antagonists: fluorescence cell-based qHTS assay (AID 1671200); also: series mostly up to about 77 µM; nearly all actives have a fitted effect of over 50% in size
Sequence of Voltage-gated inwardly rectifying potassium channel KCNH2 (Homo sapiens) (Q12809 whole entry, looked up): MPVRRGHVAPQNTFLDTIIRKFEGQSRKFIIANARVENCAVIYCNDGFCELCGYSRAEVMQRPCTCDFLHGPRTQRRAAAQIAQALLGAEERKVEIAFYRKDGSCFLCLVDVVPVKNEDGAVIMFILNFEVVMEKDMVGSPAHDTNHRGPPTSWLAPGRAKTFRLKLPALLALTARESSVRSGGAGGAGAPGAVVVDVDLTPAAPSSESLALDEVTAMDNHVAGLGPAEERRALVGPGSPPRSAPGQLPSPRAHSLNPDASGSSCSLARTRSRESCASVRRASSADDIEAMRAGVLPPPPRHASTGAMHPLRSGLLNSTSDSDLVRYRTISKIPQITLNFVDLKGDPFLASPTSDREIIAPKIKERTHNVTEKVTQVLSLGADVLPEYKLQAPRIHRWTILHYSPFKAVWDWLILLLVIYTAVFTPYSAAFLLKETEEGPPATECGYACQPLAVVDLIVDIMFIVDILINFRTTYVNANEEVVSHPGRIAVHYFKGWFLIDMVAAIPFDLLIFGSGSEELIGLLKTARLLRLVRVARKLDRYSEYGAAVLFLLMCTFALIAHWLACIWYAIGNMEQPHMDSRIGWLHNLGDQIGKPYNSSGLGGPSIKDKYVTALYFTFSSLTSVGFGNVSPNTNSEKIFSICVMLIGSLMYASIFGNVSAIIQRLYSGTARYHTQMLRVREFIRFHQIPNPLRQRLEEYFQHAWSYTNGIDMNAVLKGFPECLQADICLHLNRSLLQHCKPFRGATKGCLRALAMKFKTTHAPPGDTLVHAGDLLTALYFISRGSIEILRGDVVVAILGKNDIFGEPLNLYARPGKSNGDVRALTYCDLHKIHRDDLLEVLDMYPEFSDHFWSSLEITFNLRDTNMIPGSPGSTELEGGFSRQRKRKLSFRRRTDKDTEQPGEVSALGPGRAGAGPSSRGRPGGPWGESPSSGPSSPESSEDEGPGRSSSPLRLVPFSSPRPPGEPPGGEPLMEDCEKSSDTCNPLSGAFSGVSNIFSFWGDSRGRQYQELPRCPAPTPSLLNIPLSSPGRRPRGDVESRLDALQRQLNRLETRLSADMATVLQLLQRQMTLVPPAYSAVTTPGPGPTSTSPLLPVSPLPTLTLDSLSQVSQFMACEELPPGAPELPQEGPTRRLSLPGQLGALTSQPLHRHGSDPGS
How it was run: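 Thallium flux as potassium surrogate: FluxOR II dye loaded 1 h at room temperature into hERG-expressing U2OS cells, then stimulus buffer added after 10 min. Kinetic 480 nm excitation/540 nm emission read, 2 min.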

[11] = biological target: Cytochrome P450 3A4 (Homo sapiens) (UniProt P08684); experiment: Cytochrome P450 Family 3 Subfamily A Member 4 (CYP3A4) small molecule antagonists: luciferase reporter qHTS assay (AID 1671201)
Sequence of Cytochrome P450 3A4 (Homo sapiens) (P08684 whole entry, looked up): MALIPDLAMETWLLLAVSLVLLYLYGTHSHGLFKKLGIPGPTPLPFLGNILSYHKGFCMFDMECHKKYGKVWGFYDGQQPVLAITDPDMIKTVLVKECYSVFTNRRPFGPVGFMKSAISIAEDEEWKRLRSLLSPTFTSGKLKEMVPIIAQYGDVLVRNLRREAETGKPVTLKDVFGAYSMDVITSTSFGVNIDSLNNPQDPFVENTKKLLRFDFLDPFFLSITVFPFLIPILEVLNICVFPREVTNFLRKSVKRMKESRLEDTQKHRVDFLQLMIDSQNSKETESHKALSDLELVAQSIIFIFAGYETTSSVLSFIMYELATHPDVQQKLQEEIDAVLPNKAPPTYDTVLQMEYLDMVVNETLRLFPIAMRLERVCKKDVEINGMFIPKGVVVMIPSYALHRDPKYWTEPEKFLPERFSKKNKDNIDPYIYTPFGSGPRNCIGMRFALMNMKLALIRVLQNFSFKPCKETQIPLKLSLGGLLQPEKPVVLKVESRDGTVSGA
How it was run: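 Recombinant human CYP3A4 converts a proluciferin substrate to luciferin over 1 h at room temperature after NADPH regeneration solution is added (compound preincubated 10 min); detection reagent stops reaction, luminescence read 20 min later as relative units.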

[12] = biological target: Nuclear receptor subfamily 1 group I member 2 (Rattus norvegicus) (UniProt Q9R1A7); experiment: Rat pregnane X receptor (rPXR) activation by small molecules, qHTS assay (AID 1346983); conditions: rPXR luciferase reporter cells, One-Glo luminescence, 24 h; max activation: hits give high values; also: nearly all actives have a fitted effect of over 20% in size
Sequence of Nuclear receptor subfamily 1 group I member 2 (Rattus norvegicus) (Q9R1A7 whole entry, looked up): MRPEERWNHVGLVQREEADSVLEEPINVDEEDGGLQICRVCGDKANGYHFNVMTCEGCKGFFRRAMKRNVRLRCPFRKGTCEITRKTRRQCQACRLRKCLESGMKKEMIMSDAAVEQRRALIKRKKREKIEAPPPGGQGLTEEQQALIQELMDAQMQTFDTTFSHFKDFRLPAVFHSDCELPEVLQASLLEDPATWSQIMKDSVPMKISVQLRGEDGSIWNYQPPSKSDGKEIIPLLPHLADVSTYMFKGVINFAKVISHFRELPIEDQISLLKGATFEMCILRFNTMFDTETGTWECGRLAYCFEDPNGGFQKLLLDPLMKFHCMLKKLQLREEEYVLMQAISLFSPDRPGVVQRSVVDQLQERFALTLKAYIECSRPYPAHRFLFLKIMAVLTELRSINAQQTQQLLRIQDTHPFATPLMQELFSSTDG
How it was run: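 Cell-based rPXR activation assay: rPXR cells, 2,000 per well, rested 5hr at 37 C, then exposed to compounds in DMSO for 24 hr at 37 C. Luciferase activity read by One-Glo luminescence after 30 min at room temperature.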

[13] = biological target: Nuclear receptor subfamily 1 group I member 2 (Homo sapiens) (UniProt O75469); experiment: CYP3A4 induction through human pregnane X receptor (PXR) by small molecules, qHTS assay (AID 1346984); also: nearly all actives have a fitted effect of over 40% in size
How it was run: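 DPX-2 cells (HepG2 co-transfected with PXR and CYP3A4 promoter-luciferase) treated with compounds 24 h at 37C; luciferin-IPA CYP3A4 substrate 3uM final added for 3 h, then One-Glo; luminescence read. qHTS format.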

[14] = biological target: Nuclear receptor subfamily 1 group I member 2 (Homo sapiens) (UniProt O75469); experiment: Human pregnane X receptor (PXR) activation by small molecules, qHTS assay (AID 1346985); also: nearly all actives have a fitted effect of over 40% in size
How it was run: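 DPX-2 cells (HepG2 co-transfected with a PXR response element and a CYP3A4-promoter luciferase construct) were seeded at 2,000 per well, rested 5 hr at 37C, then exposed to DMSO-dissolved compounds for 24 hr. Activation was read as luciferase luminescence.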

| SMILES | outcome [1] | Potency [2] | Potency [3] | Potency [4] | Potency [5] | Potency [6] | Potency [7] | Potency [8] | Potency [9] | Potency [10] | Potency [11] | max activation [12] | Potency [13] | Potency [14] |
| --- | --- | --- | --- | --- | --- | --- | --- | --- | --- | --- | --- | --- | --- | --- |
| SC1CCCC1 | inactive | inactive | inactive | inactive | inactive | inactive | inactive | inactive | inactive | inactive | inactive |  |  |  |
| c1ccc(CNCc2ccccc2)cc1 | inactive | inactive | inactive | inactive | inactive | 1.12 µM (active) | 6.33 µM (active) | 44.8 µM (active) | 25.2 µM (active) | inactive | inactive |  |  |  |
| Cc1c(Cn2ccnc2)c2ccccc2n1CCC(=O)O | inactive | inactive | inactive | inactive | inactive |  | 34.7 µM (active) | 3.09 µM (active) | 12.3 µM (active) |  |  | -1.57% | inactive | inactive |
| CC(C)(C)c1cc(O)c(C(C)(C)C)cc1O | inactive | 61.1 µM (active) | inactive |  |  |  |  |  |  |  |  |  |  |  |
| CCN(CC)CCc1nc(-c2ccccc2)no1 | inactive | inactive | inactive | inactive | inactive | 7.76 µM (active) | inactive | inactive |  | inactive | inactive | -0.305% | inactive | inactive |
| C=Cc1c(C)c2cc3[nH]c(cc4nc(cc5nc(cc1[nH]2)C(C)=C5CCC(=O)O)C(CCC(=O)O)=C4C)c(C)c3C=C | inactive | 21.1 µM (active) | inactive | 13.3 µM (active) | inactive |  | inactive | inactive | inactive | inactive | inactive | -1.27% | inactive | inactive |
| CCCc1ccccc1 | inactive | inactive | inactive | inactive | inactive | inactive | inactive | inactive | inactive | inactive | inactive |  |  |  |
| O=S1(=O)N=C(O)c2ccccc21 | inactive | inactive | inactive |  |  |  |  |  |  |  |  |  |  |  |
| COc1ccccc1OC(=O)Oc1ccccc1OC | inactive | inactive | inactive | inactive | inactive |  | 9.77 µM (active) | inactive | 4.56 µM (active) | inactive | inactive | -1.11% | inactive | inactive |
| CCOc1cc(OCC)c(C(=O)CCC(=O)O)cc1OCC | inactive | inactive | inactive | inactive | inactive | inactive | inactive | inactive | inactive | inactive | inactive | -2.62% | inactive | inactive |
| CC(=O)O[C@H]1C[C@@H]2CC[C@@H]3[C@H](CC[C@@]4(C)[C@H]3C[C@H]([N+]3(C)CCCCC3)[C@@H]4OC(C)=O)[C@@]2(C)C[C@@H]1N1CCCCC1 | inactive | inactive | inactive | inactive | inactive |  | inactive | inactive | inactive | inactive |  | -3.12% | inactive | inactive |
| Cn1c(NCCN(CCO)CCCc2ccc([N+](=O)[O-])cc2)cc(=O)n(C)c1=O | inactive | inactive | inactive | inactive | inactive |  | inactive | inactive | inactive |  | inactive | -2.3% | inactive | inactive |
| Cc1cc(CC(=O)O)c(C)n1-c1ccc(Cl)cc1 | inactive | inactive | inactive | inactive | inactive |  | 7.76 µM (active) | 15.5 µM (active) | inactive | inactive |  | 0.177% | inactive | inactive |
| CC(C)NCC(O)c1cc(O)cc(O)c1 (stereo not given) | inactive | inactive | inactive | inactive | inactive | inactive | inactive | inactive |  | inactive | inactive | -6.91% | inactive | inactive |
| CCCCCCCCCO | inactive | inactive | inactive | inactive | inactive |  |  |  |  |  |  |  |  |  |
| CC(C)NCC(O)COc1ccc(CC(N)=O)cc1 (stereo not given) | inactive | inactive | inactive | inactive | inactive |  |  |  |  |  |  |  |  |  |
| NC(=S)N/N=C/c1cccnc1 | inactive | inactive | inactive | inactive | inactive | inactive | inactive | inactive | 17.4 µM (active) | inactive | inactive | -5.63% | inactive | inactive |
| NCc1ccccc1 | inactive | inactive | inactive | inactive | inactive | 31.7 µM (active) | inactive | inactive | 31.7 µM (active) | inactive | inactive |  |  |  |
| O=C(O)[C@@H]1[C@H]2C[C@H]3c4[nH]c5ccccc5c4CCN3C[C@@H]2CC[C@@H]1O | inactive | inactive | inactive | inactive | inactive | 1.55 µM (active) | 8.71 µM (active) | inactive | inactive | inactive | inactive | -0.311% | inactive | inactive |
| N#CCCNCCC#N | inactive | inactive | inactive | inactive | inactive | inactive | inactive |  |  | inactive | inactive |  |  |  |
| CC(C)(C)c1cc(CCC(=O)OCC(COC(=O)CCc2cc(C(C)(C)C)c(O)c(C(C)(C)C)c2)(COC(=O)CCc2cc(C(C)(C)C)c(O)c(C(C)(C)C)c2)COC(=O)CCc2cc(C(C)(C)C)c(O)c(C(C)(C)C)c2)cc(C(C)(C)C)c1O | inactive | inactive | inactive | inactive | inactive | inactive | 33.8 µM (active) |  | 6.75 µM (active) | inactive | inactive |  |  |  |
